Data taken from PubChem BioAssay (NCI).
The panel holds about 83,000 compounds, 20% with a hit somewhere; the sample as a whole holds those more often.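 A percent growth of 40 corresponds to 60% growth inhibition; 0 means no net growth; -100 means all cells died. Active threshold: below 10.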 Activity calls are given as the source filed them.

What was measured:
Experiment in all cases: NCI-60 one-dose screen, 48 h (100 = growth as untreated, 0 = no growth, -100 = all killed)
Conditions in all cases: 10 µM
K-562 leukemia = tested on: K-562 leukemia
MDA-MB-231 breast = tested on: MDA-MB-231 breast
RXF 393 renal = tested on: RXF 393 renal
SF-268 CNS = tested on: SF-268 CNS
SF-295 CNS = tested on: SF-295 CNS
SF-539 CNS = tested on: SF-539 CNS
UACC-257 melanoma = tested on: UACC-257 melanoma
M14 melanoma = tested on: M14 melanoma
HCT-15 colon = tested on: HCT-15 colon

Measured: growth

COc1ccc2c(c1)-c1c(c3cc(OC)ccc3n(CCN(C)C)c1=O)C2=O
active: SF-295 CNS 7.07%
inactive: K-562 leukemia 18.6% | MDA-MB-231 breast 36.7% | RXF 393 renal 25.2% | SF-268 CNS 22.1% | SF-539 CNS 37.7% | UACC-257 melanoma 18.4% | M14 melanoma 24% | HCT-15 colon 21.9%

COc1cc(/C=C2\CCCC3=C2N=C2SC=NN2C3c2cc(OC)c(OC)c(OC)c2)cc(OC)c1OC (configuration not stated)
active: K-562 leukemia 8.28% | MDA-MB-231 breast 2.06% | SF-539 CNS 5.9% | M14 melanoma 9.84% | HCT-15 colon 6.59%
inactive: RXF 393 renal 21.7% | SF-268 CNS 22.9% | SF-295 CNS 21.4% | UACC-257 melanoma 34.3%

O=C1OCC2=C1C(c1cccc(Cl)c1)c1cc3c(cc1N2CCO)CCC3 (configuration not stated)
active: MDA-MB-231 breast -19.3% | SF-295 CNS -18.8% | SF-539 CNS -5.32% | M14 melanoma 8.51% | HCT-15 colon 9.71%
inactive: K-562 leukemia 16.7% | RXF 393 renal 34.3% | SF-268 CNS 13.9% | UACC-257 melanoma 46%
